Measurements taken from the supplement of paper PMC12669032.

What follows are compounds tested on Bacteroides stercoris (assay: growth AUC relative to DMSO control (median of replicates) (fraction); higher = more growth (less inhibition), active = hit call of the paper). Conditions: 20 µM; 24 h;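 active = AUC reduced over 20% with Padj below 0.05 in at least 2 of 3 replicates; inactive = otherwise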.
Outline: (§1)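 Gut bacteria were grown singly in mGAM at 37 °C without oxygen, from OD600 0.05, alongside 20 µM compound in 1% DMSO, and OD600 was read each hour for 24 h. Area under the growth curve was normalised to the median of solvent-only wells per plate, or to row and column medians on the industrial chemical plate. The minimum OD was set to 0 beforehand, and the reported value is the median of three biological replicates grown on separate days.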

**Q.** For Clc1ccc(Cl)cc1, which “growth AUC” value is on record?
**A.** The value was 1.08 (inactive).

**Q.** C#CC(C)(C)NC(=O)c1cc(Cl)cc(Cl)c1 was tested. Which “growth AUC” value did it give?
**A.** The value was 0.88 (inactive).

**Q.** CC1CCCCC1NC(=O)Nc1ccccc1 (mixture of isomers) was tested. Which “growth AUC” value did it give?
**A.** The value was 0.973 (inactive).

**Q.** With Cc1ccc(N=CN(C)C=Nc2ccc(C)cc2C)c(C)c1 as the compound, how does the “growth AUC” value read?
**A.** The value was 1.05 (inactive).

**Q.** CC(C)N1C(=O)c2ccccc2NS1(=O)=O was tested. Which “growth AUC” value did it give?
**A.** Its value is 1 (inactive).

**Q.** For CC1(C)CC/C(=C\c2ccc(Cl)cc2)C1(O)Cn1cncn1 (stereo not drawn), which “growth AUC” value is on record?
**A.** Its value is 0.792 (inactive).

**Q.** For CCCN(CCCl)c1c([N+](=O)[O-])cc(C(F)(F)F)cc1[N+](=O)[O-], which “growth AUC” value is on record?
**A.** Its value is 0.93 (inactive).

**Q.** For COC(=O)Nc1nc2ccccc2[nH]1, which “growth AUC” value is on record?
**A.** Its value is 0.957 (inactive).

**Q.** Which “growth AUC” value does the source give for Cc1cc(C(F)(C(F)(F)F)C(F)(F)F)ccc1NC(=O)c1cccc(I)c1C(=O)NC(C)(C)CS(C)(=O)=O here?
**A.** Its value is 0.937 (inactive).

**Q.** For CC(C)OC(=O)Nc1cccc(Cl)c1, which “growth AUC” value is on record?
**A.** Its value is 1.04 (inactive).

**Q.** With c1coc(-c2nc3ccccc3[nH]2)c1 as the compound, how does the “growth AUC” value read?
**A.** The value was 1.17 (inactive).

**Q.** Which “growth AUC” value does the source give for COC(=O)c1ccccc1S(=O)(=O)NC(=O)Nc1nc(C)nc(OC)n1 here?
**A.** The value was 0.849 (inactive).

**Q.** For Nc1cc(Cl)ccc1Cl, which “growth AUC” value is on record?
**A.** Its value is 1.25 (inactive).

**Q.** Which “growth AUC” value does the source give for CCSCc1ccccc1OC(=O)NC here?
**A.** Its value is 0.992 (inactive).

**Q.** How did the “growth AUC” value turn out when COP(=S)(OC)Oc1ccc([N+](=O)[O-])c(C)c1 was run?
**A.** Its value is 0.969 (inactive).

**Q.** For CCOC(=O)/C=C(C)/C=C/C[C@@H](C)CCCC(C)C, which “growth AUC” value is on record?
**A.** Its value is 1.12 (inactive).

**Q.** Which “growth AUC” value does the source give for COc1nn(CSP(=S)(OC)OC)c(=O)s1 here?
**A.** Its value is 1.04 (inactive).

**Q.** With CCCCOCN(C(=O)CCl)c1c(CC)cccc1CC as the compound, how does the “growth AUC” value read?
**A.** Its value is 1.25 (inactive).

**Q.** COc1ccc(C(c2ccc(OC)cc2)C(Cl)(Cl)Cl)cc1 was tested. Which “growth AUC” value did it give?
**A.** Its value is 0.49 (active).

**Q.** CNC(=O)/C(=N/OC)c1ccccc1Oc1ccccc1 was tested. Which “growth AUC” value did it give?
**A.** Its value is 1.02 (inactive).

**Q.** With O=C(O)c1ccc(=O)[nH]c1 as the compound, how does the “growth AUC” value read?
**A.** The value was 0.972 (inactive).

**Q.** For c1ccc2c(c1)ccc1c3ccccc3sc21, which “growth AUC” value is on record?
**A.** Its value is 1 (inactive).

**Q.** Which “growth AUC” value does the source give for CC1(C)C(/C=C(\Cl)C(F)(F)F)C1C(=O)OC(C#N)c1cccc(Oc2ccccc2)c1 (stereo not drawn) here?
**A.** Its value is 1.19 (inactive).

**Q.** For CNC(=O)Oc1cc(C)cc(C(C)C)c1, which “growth AUC” value is on record?
**A.** Its value is 0.938 (inactive).

**Q.** CCOP(=S)(OCC)Oc1cc(Cl)c(SC)cc1Cl was tested. Which “growth AUC” value did it give?
**A.** The value was 1.11 (inactive).

**Q.** O=[N+]([O-])C(Br)(CO)CO was tested. Which “growth AUC” value did it give?
**A.** Its value is 1.01 (inactive).

**Q.** Cc1c(F)c(F)c(COC(=O)[C@@H]2[C@H](/C=C(\Cl)C(F)(F)F)C2(C)C)c(F)c1F (mixture of isomers) was tested. Which “growth AUC” value did it give?
**A.** Its value is 0.981 (inactive).

**Q.** COP(=S)(OC)Oc1ccc(S(C)=O)c(C)c1 (stereo not drawn) was tested. Which “growth AUC” value did it give?
**A.** The value was 1.16 (inactive).

**Q.** Which “growth AUC” value does the source give for CCNc1nc(NCC)nc(SC)n1 here?
**A.** The value was 1.26 (inactive).

**Q.** How did the “growth AUC” value turn out when CC(C)N(C(=O)SCC(Cl)=C(Cl)Cl)C(C)C was run?
**A.** Its value is 0.955 (inactive).

**Q.** How did the “growth AUC” value turn out when CCOP(=S)(OCC)Oc1ccc([N+](=O)[O-])cc1 was run?
**A.** Its value is 1.05 (inactive).

**Q.** Which “growth AUC” value does the source give for CC(C)[C@@H](Nc1ccc(C(F)(F)F)cc1Cl)C(=O)OC(C#N)c1cccc(Oc2ccccc2)c1 (stereo partly drawn) here?
**A.** Its value is 1.01 (inactive).

**Q.** For Fc1ccc(C2(Cn3cncn3)OC2c2ccccc2Cl)cc1 (stereo not drawn), which “growth AUC” value is on record?
**A.** The value was 1.02 (inactive).

**Q.** CCCC1COC(Cn2cncn2)(c2ccc(Cl)cc2Cl)O1 (stereo not drawn) was tested. Which “growth AUC” value did it give?
**A.** The value was 0.854 (inactive).

**Q.** For CCOC(=O)C(O)(c1ccc(Cl)cc1)c1ccc(Cl)cc1, which “growth AUC” value is on record?
**A.** The value was 0.376 (active).

**Q.** With CC#Cc1cc(C)nc(Nc2ccccc2)n1 as the compound, how does the “growth AUC” value read?
**A.** The value was 1 (inactive).

**Q.** How did the “growth AUC” value turn out when CC(C)N(Cc1ccccc1)C(=O)C(C)(C)C was run?
**A.** Its value is 0.958 (inactive).

**Q.** For O=c1oc2ccccc2c(O)c1C1CC(c2ccc(-c3ccc(Br)cc3)cc2)Cc2ccccc21 (stereo not drawn), which “growth AUC” value is on record?
**A.** The value was 0.00883 (active).

**Q.** Which “growth AUC” value does the source give for C[N+](C)(C)CCCl.[Cl-] here?
**A.** Its value is 1.08 (inactive).

The compounds below were run on Bacteroides thetaiotaomicron in the same assay as above. Conditions: 20 µM; 24 h.
Outline: as §1

**Q.** Which “growth AUC” value does the source give for Clc1ccc(Cl)cc1 here?
**A.** The value was 1.01 (inactive).

**Q.** For C#CC(C)(C)NC(=O)c1cc(Cl)cc(Cl)c1, which “growth AUC” value is on record?
**A.** The value was 0.932 (inactive).

**Q.** For CC1CCCCC1NC(=O)Nc1ccccc1 (mixture of isomers), which “growth AUC” value is on record?
**A.** The value was 0.969 (inactive).

**Q.** With Cc1ccc(N=CN(C)C=Nc2ccc(C)cc2C)c(C)c1 as the compound, how does the “growth AUC” value read?
**A.** Its value is 1.01 (inactive).

**Q.** With CC(C)N1C(=O)c2ccccc2NS1(=O)=O as the compound, how does the “growth AUC” value read?
**A.** The value was 1.01 (inactive).

**Q.** For CC1(C)CC/C(=C\c2ccc(Cl)cc2)C1(O)Cn1cncn1 (stereo not drawn), which “growth AUC” value is on record?
**A.** Its value is 0.971 (inactive).

**Q.** CCCN(CCCl)c1c([N+](=O)[O-])cc(C(F)(F)F)cc1[N+](=O)[O-] was tested. Which “growth AUC” value did it give?
**A.** The value was 0.918 (inactive).

**Q.** COC(=O)Nc1nc2ccccc2[nH]1 was tested. Which “growth AUC” value did it give?
**A.** Its value is 1.04 (inactive).

**Q.** For Cc1cc(C(F)(C(F)(F)F)C(F)(F)F)ccc1NC(=O)c1cccc(I)c1C(=O)NC(C)(C)CS(C)(=O)=O, which “growth AUC” value is on record?
**A.** The value was 1.02 (inactive).

**Q.** CC(C)OC(=O)Nc1cccc(Cl)c1 was tested. Which “growth AUC” value did it give?
**A.** The value was 1.02 (inactive).

**Q.** Which “growth AUC” value does the source give for c1coc(-c2nc3ccccc3[nH]2)c1 here?
**A.** Its value is 0.96 (inactive).

**Q.** COC(=O)c1ccccc1S(=O)(=O)NC(=O)Nc1nc(C)nc(OC)n1 was tested. Which “growth AUC” value did it give?
**A.** The value was 0.995 (inactive).

**Q.** For Nc1cc(Cl)ccc1Cl, which “growth AUC” value is on record?
**A.** The value was 1.03 (inactive).

**Q.** CCSCc1ccccc1OC(=O)NC was tested. Which “growth AUC” value did it give?
**A.** The value was 0.967 (inactive).

**Q.** How did the “growth AUC” value turn out when COP(=S)(OC)Oc1ccc([N+](=O)[O-])c(C)c1 was run?
**A.** Its value is 0.99 (inactive).

**Q.** CCOC(=O)/C=C(C)/C=C/C[C@@H](C)CCCC(C)C was tested. Which “growth AUC” value did it give?
**A.** Its value is 0.986 (inactive).

**Q.** How did the “growth AUC” value turn out when COc1nn(CSP(=S)(OC)OC)c(=O)s1 was run?
**A.** Its value is 1.04 (inactive).

**Q.** How did the “growth AUC” value turn out when CCCCOCN(C(=O)CCl)c1c(CC)cccc1CC was run?
**A.** Its value is 0.923 (inactive).

**Q.** How did the “growth AUC” value turn out when COc1ccc(C(c2ccc(OC)cc2)C(Cl)(Cl)Cl)cc1 was run?
**A.** Its value is 0.776 (active).

**Q.** CNC(=O)/C(=N/OC)c1ccccc1Oc1ccccc1 was tested. Which “growth AUC” value did it give?
**A.** Its value is 0.975 (inactive).

**Q.** O=C(O)c1ccc(=O)[nH]c1 was tested. Which “growth AUC” value did it give?
**A.** The value was 0.984 (inactive).

**Q.** c1ccc2c(c1)ccc1c3ccccc3sc21 was tested. Which “growth AUC” value did it give?
**A.** Its value is 0.998 (inactive).

**Q.** Which “growth AUC” value does the source give for CC1(C)C(/C=C(\Cl)C(F)(F)F)C1C(=O)OC(C#N)c1cccc(Oc2ccccc2)c1 (stereo not drawn) here?
**A.** The value was 0.995 (inactive).

**Q.** How did the “growth AUC” value turn out when CNC(=O)Oc1cc(C)cc(C(C)C)c1 was run?
**A.** Its value is 0.967 (inactive).

**Q.** How did the “growth AUC” value turn out when CCOP(=S)(OCC)Oc1cc(Cl)c(SC)cc1Cl was run?
**A.** Its value is 0.992 (inactive).

**Q.** For O=[N+]([O-])C(Br)(CO)CO, which “growth AUC” value is on record?
**A.** Its value is 0.962 (inactive).

**Q.** Which “growth AUC” value does the source give for Cc1c(F)c(F)c(COC(=O)[C@@H]2[C@H](/C=C(\Cl)C(F)(F)F)C2(C)C)c(F)c1F (mixture of isomers) here?
**A.** Its value is 0.989 (inactive).

**Q.** With COP(=S)(OC)Oc1ccc(S(C)=O)c(C)c1 (stereo not drawn) as the compound, how does the “growth AUC” value read?
**A.** The value was 0.962 (inactive).

**Q.** For CCNc1nc(NCC)nc(SC)n1, which “growth AUC” value is on record?
**A.** The value was 0.955 (inactive).

**Q.** How did the “growth AUC” value turn out when CC(C)N(C(=O)SCC(Cl)=C(Cl)Cl)C(C)C was run?
**A.** Its value is 0.999 (inactive).

**Q.** CCOP(=S)(OCC)Oc1ccc([N+](=O)[O-])cc1 was tested. Which “growth AUC” value did it give?
**A.** Its value is 0.972 (inactive).

**Q.** How did the “growth AUC” value turn out when CC(C)[C@@H](Nc1ccc(C(F)(F)F)cc1Cl)C(=O)OC(C#N)c1cccc(Oc2ccccc2)c1 (stereo partly drawn) was run?
**A.** The value was 0.994 (inactive).

**Q.** With Fc1ccc(C2(Cn3cncn3)OC2c2ccccc2Cl)cc1 (stereo not drawn) as the compound, how does the “growth AUC” value read?
**A.** Its value is 0.941 (inactive).

**Q.** How did the “growth AUC” value turn out when CCCC1COC(Cn2cncn2)(c2ccc(Cl)cc2Cl)O1 (stereo not drawn) was run?
**A.** Its value is 0.902 (inactive).

**Q.** CCOC(=O)C(O)(c1ccc(Cl)cc1)c1ccc(Cl)cc1 was tested. Which “growth AUC” value did it give?
**A.** The value was 0.874 (inactive).

**Q.** With CC#Cc1cc(C)nc(Nc2ccccc2)n1 as the compound, how does the “growth AUC” value read?
**A.** Its value is 0.945 (inactive).

**Q.** CC(C)N(Cc1ccccc1)C(=O)C(C)(C)C was tested. Which “growth AUC” value did it give?
**A.** Its value is 0.98 (inactive).

**Q.** With O=c1oc2ccccc2c(O)c1C1CC(c2ccc(-c3ccc(Br)cc3)cc2)Cc2ccccc21 (stereo not drawn) as the compound, how does the “growth AUC” value read?
**A.** The value was 0.788 (active).

**Q.** For C[N+](C)(C)CCCl.[Cl-], which “growth AUC” value is on record?
**A.** Its value is 1.02 (inactive).
